This is a sample that favours compounds with a hit; in the whole collection about 7.4% have one here.
D1 mod: allosterically modulates the human D1 dopamine receptor | P21728 | HEK293 D1, CRE-luciferase, dopamine EC30 potentiation; actives deviate in either direction | B-score at 10 µM | 58,000 compounds, 5.9% hits;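 active means luminescence count or its row- and column-corrected plate score outside the 99.7% band of the plate's sample wells, on either side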
hDAT+cocaine: changed human dopamine transporter uptake under cocaine IC80; Q01959; LLC-PK1 hDAT cells, [14C]-dopamine uptake with cocaine IC80; actives deviate in either direction; B-score at 10 µM; 110,000 compounds, 1.3% hits;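 active means Z score or B-score, a plate-position-corrected score, falls beyond the plate's 99.7% confidence bounds, in either direction; inactive means both scores lie inside the 99.7% bounds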;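 further: scored against the spread of the other compound wells on the same plate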
FXIIa inh mix: factor XIIa (human) inhibition, mixture screen; 62,000 compounds, 0.2% hits; AID 684; purified FXIIa, fluorogenic substrate, pooled mixtures; inhibition, % at 5 µM; P00748;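 further: 0% = enzyme without compound and 100% = no enzyme blank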
Target sequence (P00748 20-372 limits assumed): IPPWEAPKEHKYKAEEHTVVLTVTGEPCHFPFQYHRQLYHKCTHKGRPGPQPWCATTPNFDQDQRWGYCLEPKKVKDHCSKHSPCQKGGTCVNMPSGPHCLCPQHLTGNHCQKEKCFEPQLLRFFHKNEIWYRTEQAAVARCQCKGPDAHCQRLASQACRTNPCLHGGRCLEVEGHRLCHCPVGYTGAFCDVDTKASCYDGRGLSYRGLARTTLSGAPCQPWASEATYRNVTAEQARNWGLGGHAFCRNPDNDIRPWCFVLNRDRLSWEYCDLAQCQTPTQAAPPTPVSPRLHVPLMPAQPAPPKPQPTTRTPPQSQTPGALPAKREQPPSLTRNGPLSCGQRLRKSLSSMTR
Target sequence (P00748 373-615 limits assumed): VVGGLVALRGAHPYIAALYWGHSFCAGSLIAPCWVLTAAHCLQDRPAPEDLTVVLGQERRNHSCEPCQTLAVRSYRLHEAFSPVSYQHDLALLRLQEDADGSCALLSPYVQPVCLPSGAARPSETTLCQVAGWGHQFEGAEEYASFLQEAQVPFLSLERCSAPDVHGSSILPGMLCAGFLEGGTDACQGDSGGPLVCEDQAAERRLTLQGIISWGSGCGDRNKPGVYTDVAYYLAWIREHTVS
M1 antag: M1 muscarinic receptor (rat) antagonism; P08482; CHO-M1 cells, Fluo-4 calcium, ACh EC80 antagonist mode; active compounds read low; B-score at 10 µM; 64,000 compounds, 3.4% hits;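 active means calcium fluorescence response, raw or row-and-column corrected B-score, differing from the plate sample mean either way at a set confidence level, mostly lower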
FXIa mix inh: factor XIa (human) inhibition, mixture screen; P03951; purified FXIa, fluorogenic substrate, pooled mixtures; inhibition, % at 5 µM; 62,000 compounds, 0.19% hits; AID 680;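 further: each value is inhibition by a whole ten-compound pool holding the compound; 0% = enzyme with no mixture and 100% = wells lacking enzyme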
M1 agonist: agonists of M1 muscarinic receptor. 64,000 compounds, 3% hits. B-score at 10 µM. CHO-M1 cells, Fluo-4 calcium fluorescence, agonist mode; active compounds read high;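 active means fluorescence rise, raw or as B-score row- and column-corrected plate score, outside the 99.7% band of its plate's samples, either direction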
D1 mod confirm: D1 receptor (human) allosteric modulation, confirmed; shares compounds with D1 mod; HEK293 D1 CRE-luciferase, dopamine EC30 potentiation; active compounds read high; luminescence at 10 µM; 2,200 compounds, 88% hits;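 active means luminescence in either of two replicates above the same-plate mean plus 3 SD of the low-dose dopamine control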
D1 ag no DA: activates D1 CRE-luciferase signal without dopamine present. HEK293 D1 CRE-luciferase, luminescence, no dopamine; active compounds read high. AID 646. shares compounds with D1 mod. 1,900 compounds, 0.8% hits. luminescence at 10 µM; in the data active means luminescence above about 3900
Isoprot counter: counter-screen for D1 modulators: isoproterenol response in HEK293 cells; shares compounds with D1 mod; HEK293 D1 CRE-luciferase, isoproterenol EC30 counter-screen; calls only at 10 µM; 2,200 compounds, 63% hits; AID 647;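 active means luminescence in either replicate above plate mean of wells with a partly effective reference agonist dose plus 3 SD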;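 further: isoproterenol raises cAMP through native beta-adrenoceptor Gs so signal bypasses D1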
* hit, by the source's call; i = inactive; . = no result given; + = active, no number. Unless noted, no stated cut-off is given here; in the data, active means inhibition above about 20% (passing the limit was not always enough); inactive means the rest.

SMILES | D1 mod | hDAT+cocaine | FXIIa inh mix | M1 antag | FXIa mix inh | M1 agonist | D1 mod confirm | D1 ag no DA | Isoprot counter
CCOC(=O)c1ccccc1NC(=O)c1ccc(NS(C)(=O)=O)cc1 | 19* | 1.2 | 2 | 0.16 | -15 | -0.39 | 19196* | 1760 | +
O=C(O)C(=O)Cc1c[nH]c2ccccc12 | . | 0.83 | . | . | . | . | . | . | .
CSc1nc2c(c(=O)n1-c1ccccc1)SCC2 | 2.7* | -0.026 | . | 0.52 | . | 0.8 | 11540* | 1796 | i
Cc1ccc(NC(=O)CC(=O)NCCN2CCOCC2)cc1 | . | -0.037 | -13 | -0.047 | -4 | -0.51 | . | . | .
CCCOC(=O)C1[C@H]2C(=O)N(C(C)c3ccc(OC)cc3)C[C@]23C=C[C@H]1O3 (some centres not stated) | 0.064 | 1.8 | 10 | -0.067 | 4 | 0.085 | . | . | .
Cc1cc(C)c2c(c1)-c1cc(C)nn1C(c1ccc3c(c1)OCO3)N2 (configuration not stated) | 4.4* | -0.47 | 12 | -0.14 | -23 | 0.88 | 10424* | . | +
Cc1ccc(Nc2nnc(SCc3cc(=O)n4ccsc4n3)s2)c(C)c1 | 2.6* | 0.94 | 6 | -0.28 | 8 | -1.5 | 6736* | 1632 | i
CCOc1ccccc1Nc1nc(N)nc(CSc2nccc(C)n2)n1 | 3.6* | 1.4 | 2 | 0.58 | -1 | -0.15 | 6988* | . | i
CCOC(=O)C1=C(c2ccccc2)N2CCS(=O)(=O)N=C2S1 | 7.1* | -0.65 | 5 | 0.77 | 6 | 0.035 | 9940* | 1656 | i
COc1ccc(/C=C(/C#N)c2cccnc2)cc1OC | 34* | 0.38 | 5 | 0.15 | -1 | 0.83 | 21544* | 1648 | +
CCCc1nc2n[nH]c(N)c2c2c1CCCC2 | . | 1.4 | . | 0.043 | . | -0.45 | . | . | .
Cc1ccc(S(=O)(=O)N2CCN(c3cc4c(cc3[N+](=O)[O-])n(C)c(=O)n4C)CC2)cc1 | . | 0.77 | . | . | . | . | . | . | .
CCCN(CCC)S(=O)(=O)c1ccc(C(=O)N2CCCc3ccccc32)cc1 | . | -0.28 | . | . | . | . | . | . | .
CCOC(=O)c1cnc(-n2nc(C)cc2C)nc1Nc1cccc(C(=O)O)c1 | 4.3* | -0.82 | 15 | 0.023 | 6 | 0.17 | 9100* | 1376 | i
Cn1c(=O)c2[nH]cnc2n(-c2ccccc2)c1=O | 7.3* | 0.7 | -2 | 0.62 | 5 | 1.2 | 23812* | 1516 | +
O=c1c2ccccc2nnn1CSc1nnc(COc2ccc(Cl)cc2)n1Cc1ccco1 | 0.28 | -1.3 | 6 | -1.1 | 1 | -1.4 | . | . | .
Cc1cc(=O)oc2c3c4c(cc12)OCCN4CCC3 | . | 0.47 | . | . | . | . | . | . | .
CCOC(=O)c1c(NC(=O)Cn2cc([N+](=O)[O-])cn2)sc2c1CCC2 | . | -1.3 | . | . | . | . | . | . | .
CCCCn1nc(-c2ccccc2)c2nc3ccccc3nc21 | . | 0.046 | . | . | . | . | . | . | .
COc1ccc(-c2csc(NC(=O)c3cc(C)on3)c2C#N)cc1OC | 10* | 0.46 | -4 | 0.43 | -5 | -0.49 | 17944* | 1716 | +
Cc1ccc(-c2nc3ncccn3c2NC(=O)C2CC2)cc1 | 2.8* | 0.36 | 29 | 0.36 | 8 | 1.1 | 8360* | 1836 | i
CCCn1c(SCC(=O)Nc2cc(Cl)ccc2OC)n[nH]c1=O | . | -0.32 | . | . | . | . | . | . | .
O=C(Nc1ccccc1C(=O)NCc1cccnc1)c1ccco1 | . | -0.52 | 4 | 1.7 | -14 | 2.6 | . | . | .
CCOc1ccc(C2Oc3nc(SC)nnc3-c3ccccc3N2C(C)=O)cc1OC (configuration not stated) | 8.4* | 0.4 | -17 | -0.023 | 8 | 0.33 | 11344* | 1628 | i
Cc1cc2cc(CNC(=O)c3ccc4c(c3)OCO4)ccc2[nH]1 | -0.43 | 1 | 7 | -0.043 | -2 | -0.88 | . | . | .
SMILES | D1 mod | hDAT+cocaine | FXIIa inh mix | M1 antag | FXIa mix inh | M1 agonist | D1 mod confirm | D1 ag no DA | Isoprot counter
Cc1ccc(CNc2nc3ccccc3n3cnnc23)cc1 | . | -1.9 | . | . | . | . | . | . | .
O=C(O/N=C/c1cccc([N+](=O)[O-])c1)C1CC1 | . | -1.1 | . | . | . | . | . | . | .
CCCCc1[nH]nc2c1C1(C(=O)N(CC)c3ccccc31)C(C#N)=C(N)O2 (configuration not stated) | 16* | -0.13 | 7 | -0.047 | -4 | 0.26 | 13864* | 1676 | +
OC(c1ccccn1)c1c[nH]c2ccccc12 (configuration not stated) | . | -0.49 | 3 | 0.21 | 7 | -0.2 | . | . | .
O=C(CSc1nnc(-c2ccc(Br)o2)n1Cc1ccccc1)c1ccccc1F | . | 0.019 | 7 | -0.3 | -1 | -0.083 | . | . | .
CC1CCN(c2nc3c(c(=O)[nH]c(=O)n3C)n2Cc2ccccc2Cl)CC1 | 6.2* | -0.82 | 4 | -0.83 | 0 | 1.3 | 14268* | 1744 | +
CCOc1ccc(NC(=O)Nc2ccc3c(c2)N(C)C(=O)CS3)cc1 | -0.92 | -0.19 | 4 | 0.0026 | 16 | -0.77 | . | . | .
CN(C)CCOc1ncnc2c1oc1ccccc12 | . | -0.74 | . | . | . | . | . | . | .
CC12CC(NC(=O)N1c1cccc(C(=O)N3CCN(c4ccccc4F)CC3)c1)c1ccccc1O2 (configuration not stated) | 3.5* | 0.5 | 11 | 0.35 | -2 | 2.5 | 4916 | 1480 | i
CCn1c(SCC(=O)NCCc2ccc(OC)c(OC)c2)nc2c1c(=O)n(C)c(=O)n2C | 0.21 | 0.36 | -2 | -0.16 | 5 | -0.18 | . | . | .
COc1ccccc1CNC(=O)c1ccc(NS(=O)(=O)c2c(C)noc2C)cc1 | 4.2* | -0.75 | 3 | -0.25 | 8 | -0.22 | 6660* | 1648 | i
O=C(CC1(O)C(=O)Nc2cc(Cl)cc(Cl)c21)c1ccncc1 (configuration not stated) | 3.5* | -1.5 | 32 | . | 0 | . | 7604 | 1960 | i
COc1ccc(OC)c(NC(=O)Nc2nnc(N3CCC(C)CC3)s2)c1 | 0.024 | . | 3 | -2.2 | 7 | -0.62 | . | . | .
c1ccc(-c2nc3ccccc3c3nncn23)cc1 | 7.2* | . | 6 | 0.71 | -5 | -0.22 | 7952* | 1508 | i
O=C(CN1CCN(c2ccccc2F)CC1)c1ccc2cc[nH]c2c1 | -1.3 | . | 3 | 0.44 | 7 | -0.31 | . | . | .
CC1CN(C(=O)Cn2c(C(F)(F)F)nc3ccccc32)CC(C)O1 (configuration not stated) | . | -0.98 | . | . | . | . | . | . | .
COc1ccc(NC(=O)NCCN2CCN(c3cccc(Cl)c3)CC2)cc1 | -0.68 | -0.22 | 7 | 0.37 | 4 | -0.72 | . | . | .
CNC(=O)N(C1=NCC(C)S1)c1ccc(F)cc1F (configuration not stated) | 5.3* | -0.08 | 5 | 0.091 | 11 | 0.58 | 16972* | 1640 | +
CNC(=O)N(C1=NCC(C)(C)S1)c1ccc(F)c(Cl)c1 | 11* | 0.29 | -8 | 0.55 | 7 | 0.15 | 25560* | 1876 | +
Cc1noc(C)c1CSc1nnc(-c2ccccc2)n1Cc1ccco1 | 4.7* | 0.21 | 5 | -0.45 | 6 | -0.56 | 5096 | 1396 | i
